Test results as given in the supplement of paper PMC9135407.
Where “and” joins values, the source holds several entries; their conditions need not be identical. Identical values can stand only once. Counter-ions that a name gives are not always drawn. In all, about 5,800 compounds went through this assay and about 620 (11%) showed activity. The full list was thinned out, with actives kept by preference. Values without a mark were called inactive.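 Rule for the calls: active = score above a cut-off or among the top three wells of a plate; in these data no inactive exceeds 0.85.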

Test system: primary human hepatic stellate cells (donor 1)
Test: scaled lipid accumulation score (0 = DMSO-like, 1 = nortriptyline-like); higher = stronger HSC inactivation (lipid re-accumulation), active = hit call of the paper
Conditions: 48 h
[1] = library stock concentration: 10 mM
[2] = library stock concentration: 2 mM
[3] = library stock concentration: 3.33 mM
[4] = library stock concentration: 80 uM
[5] = library stock concentration: 400 uM
[6] = library stock concentration: 1 mM

CCNC(=O)N1CCN(CCCC(c2ccc(F)cc2)c2ccc(F)cc2)CC1 [Amperozide hydrochloride]
scaled lipid accumulation score [1]: 0.661

O=C1NCN(c2ccccc2)C12CCN(CCCC(c1ccc(F)cc1)c1ccc(F)cc1)CC2 [Fluspirilene]
scaled lipid accumulation score [1]: 1.02 (active)

O=C1NCN(c2ccccc2)C12CCN(CCCC(c1ccc(F)cc1)c1ccc(F)cc1)CC2 [Fluspirilen]
scaled lipid accumulation score: ≤ 0

O=C(Nc1ccc(C(F)(F)F)cn1)N1CCN(c2ncccc2C(F)(F)F)CC1
scaled lipid accumulation score [1]: 0.012

CCCC[C@@H](C)/C=C(C)/C=C(\C)C(=O)NC1=C[C@@](O)(/C=C/C=C/C=C/C(=O)NC2=C(O)CCC2=O)[C@@H]2O[C@@H]2C1=O [Manumycin A]
scaled lipid accumulation score (library stock concentration: 9.1 mM): 0.793

COc1cc2ncnc(Nc3ccc(F)c(Cl)c3)c2cc1OCCCN1CCOCC1 [Gefitinib]
scaled lipid accumulation score (library stock concentration: 4.5 mM): 0.19

COc1cc2ncnc(Nc3ccc(F)c(Cl)c3)c2cc1OCCCN1CCOCC1 [Gefitinib (ZD1839, Iressa) (2 mM)]
scaled lipid accumulation score [2]: 0.864 (active)

COc1cc2ncnc(Nc3ccc(F)c(Cl)c3)c2cc1OCCCN1CCOCC1 [Gefitinib (ZD1839)] [listing 1 of 2 here]
scaled lipid accumulation score [1]: 1.05 (active)

COc1cc2ncnc(Nc3ccc(F)c(Cl)c3)c2cc1OCCCN1CCOCC1 [Gefitinib (ZD1839)] [listing 2 of 2 here]
scaled lipid accumulation score [3]: 0.43

COc1cc2ncnc(Nc3ccc(F)c(Cl)c3)c2cc1OCCCN1CCOCC1 [Gefitinib (ZD1839, Iressa) (10 mM)]
scaled lipid accumulation score [1]: 0.94 (active)

C=CC(=O)Nc1cc2c(Nc3ccc(F)c(Cl)c3)ncnc2cc1OCCCN1CCOCC1 [listing 1 of 2 here]
scaled lipid accumulation score [4]: 0.045
scaled lipid accumulation score [5]: ≤ -0.009 and ≤ -0.005
scaled lipid accumulation score [2]: 0.07 and ≤ -0.005
scaled lipid accumulation score [1]: 0.314

C=CC(=O)Nc1ccc2ncnc(Nc3cccc(Br)c3)c2c1
scaled lipid accumulation score [3]: 0.014
scaled lipid accumulation score [1]: 0.802

COc1cc2ncnc(Nc3ccc(F)c(Cl)c3)c2cc1OCCCN1CCOCC1 [Gefitinib (ZD1839, Iressa) (0.4 mM)]
scaled lipid accumulation score [5]: 0.081

COc1cc2ncnc(Nc3ccc(F)c(Cl)c3)c2cc1OCCCN1CCOCC1
scaled lipid accumulation score [4]: ≤ -0.003
scaled lipid accumulation score [5]: ≤ -0.009
scaled lipid accumulation score [2]: 0.19
scaled lipid accumulation score [1]: 0.65

C=CC(=O)Nc1cc2c(Nc3ccc(F)c(Cl)c3)ncnc2cc1OCCCN1CCOCC1 [listing 2 of 2 here]
scaled lipid accumulation score [1]: 0.983 (active)

C=CC(=O)Nc1cc2c(Nc3ccc(F)c(Cl)c3)ncnc2cc1C#CC(C)(C)N1CCN(C)CC1
scaled lipid accumulation score [5]: 0.879 (active)

CC(=O)OCC(=O)[C@@]1(O)[C@H](OC(C)=O)C[C@H]2[C@@H]3CCC4=CC(=O)C=C[C@]4(C)[C@@]3(F)[C@@H](O)C[C@@]21C [Triamcinolone diacetate]
scaled lipid accumulation score [1]: ≤ 0

COc1ncc(-c2ccc3nccc(-c4ccnnc4)c3c2)cc1NS(=O)(=O)c1ccc(F)cc1F
scaled lipid accumulation score [4]: ≤ -0.009
scaled lipid accumulation score [5]: ≤ -0.009
scaled lipid accumulation score [2]: ≤ -0.009
scaled lipid accumulation score [3]: 0.066
scaled lipid accumulation score [1]: 0.479 and 0.24

O=C(Nc1ccccc1)C12CC1C(=NO)c1ccccc1O2 (stereo not drawn)
scaled lipid accumulation score [1]: ≤ -0.006

Clc1cccc(Nc2nnc(-c3ccccc3)c3ccccc23)c1
scaled lipid accumulation score [1]: 0.162
scaled lipid accumulation score (library stock concentration: 15.1 mM): 0.258

CCCCCCCCCC(=O)N[C@H](CN1CCOCC1)[C@H](O)c1ccccc1 (racemic) [DL-threo-PDMP (hydrochloride)]
scaled lipid accumulation score [6]: 0.001

CCCn1c(=O)c(C)cn2nc(N)nc12
scaled lipid accumulation score [1]: ≤ 0 and 0.03

C=C1CC[C@@H]2[C@](C)(CO)[C@H](O)CC[C@@]2(C)[C@@H]1C/C=C1/C(=O)OC[C@H]1O [Andrographolide]
scaled lipid accumulation score [3]: 0.094
scaled lipid accumulation score [1]: 0.785

C[C@@H]1C[C@H]2[C@@H]3C[C@H](F)C4=CC(=O)C(Cl)=C[C@]4(C)[C@@]3(F)[C@@H](O)C[C@]2(C)[C@@]1(O)C(=O)CO
scaled lipid accumulation score [1]: ≤ 0

CC1(C)S[C@@H]2[C@H](NC(=O)[C@H](N)c3ccc(O)cc3)C(=O)N2[C@H]1C(=O)O [Amoxicillin Sodium]
scaled lipid accumulation score [3]: ≤ 0
scaled lipid accumulation score [1]: ≤ 0

CC1(C)S[C@@H]2[C@H](NC(=O)[C@H](N)c3ccc(O)cc3)C(=O)N2[C@H]1C(=O)O
scaled lipid accumulation score [1]: 0.145

CC1(C)S[C@@H]2[C@H](NC(=O)[C@H](N)c3ccc(O)cc3)C(=O)N2[C@H]1C(=O)O [Amoxicillin]
scaled lipid accumulation score: 0.056
scaled lipid accumulation score [3]: ≤ 0
scaled lipid accumulation score [1]: 0.044 and ≤ 0

O=C(CCC/C=C\C[C@@H]1C(/C=C/[C@@H](O)COc2cccc(C(F)(F)F)c2)[C@H](O)C[C@@H]1O)NC(CO)CO (stereo partly drawn) [Fluprostenol serinol amide]
scaled lipid accumulation score [6]: ≤ 0

c1ccc(C2CN3CCSC3=N2)cc1 (single isomer, unassigned; (-)) [(-)-Tetramisole hydrochloride]
scaled lipid accumulation score [1]: ≤ -0.055

CCCCC(C)(O)C/C=C/[C@H]1[C@H](O)CC(=O)[C@@H]1CCCCCCC(=O)OC (stereo partly drawn) [Misoprostol]
scaled lipid accumulation score [6]: ≤ 0
scaled lipid accumulation score (library stock concentration: 5.2 mM): ≤ 0

CCCCC[C@H](O)/C=C/[C@@H]1[C@@H](CCCCCCC(=O)O)[C@H](O)C[C@@H]1O [11.beta.-Prostaglandin F1.beta.]
scaled lipid accumulation score [6]: ≤ 0

COc1cc2ncnc(Nc3ccc(F)c(Cl)c3)c2cc1OCCCN1CCOCC1 [Iressa]
scaled lipid accumulation score [1]: 0.9 (active)

CC(C)[C@H](O)C(=O)O [(S)-(+)-2-hydroxy-3-Methylbutyric Acid]
scaled lipid accumulation score [6]: ≤ 0

Cc1cc(C)c(/C=C2\C(=O)Nc3ccccc32)[nH]1 [Semaxanib (SU5416)]
scaled lipid accumulation score [3]: ≤ 0
scaled lipid accumulation score [1]: 0.145

CN(C)c1ccc(/C=C2/C(=O)Nc3ccccc32)cc1
scaled lipid accumulation score [1]: ≤ 0 and 0.041
scaled lipid accumulation score (library stock concentration: 18.9 mM): 0.01

Cc1cc(C)c(/C=C2\C(=O)Nc3ccccc32)[nH]1
scaled lipid accumulation score [6]: ≤ 0
scaled lipid accumulation score [1]: ≤ 0 and 0.011

Cc1cc(C)c(/C=C2\C(=O)Nc3ccccc32)[nH]1 [VEGF Receptor 2 Kinase Inhibitor III]
scaled lipid accumulation score [3]: ≤ 0

CC(C)(C)OC(=O)Nc1ccc(-c2cc(C(=O)NCCCCCCC(=O)NO)no2)cc1
scaled lipid accumulation score [6]: ≤ 0

CC(=O)OCC(=O)[C@@]1(O)CC[C@H]2[C@@H]3C[C@H](C)C4=CC(=O)C=C[C@]4(C)[C@H]3[C@@H](O)C[C@@]21C
scaled lipid accumulation score [1]: ≤ 0

COc1ccc(CCN(C)CCc2ccc(OC)c(OC)c2)cc1OC [YS-035 hydrochloride]
scaled lipid accumulation score [1]: 0.011 and 0.112

Br.Br.CN(CCc1ccc(Cl)c(Cl)c1)CCN1CCCC1 [BD 1008 dihydrobromide]
scaled lipid accumulation score [1]: 0.882 (active)

CN1CCN(CCc2ccc(Cl)c(Cl)c2)CC1 [BD 1063 dihydrochloride]
scaled lipid accumulation score [1]: 0.684

C[C@H](NCc1ccc(OCc2cccc(F)c2)cc1)C(N)=O [Safinamide Mesylate]
scaled lipid accumulation score [3]: ≤ 0
scaled lipid accumulation score [1]: ≤ 0

CC(C)OC(=O)CCC/C=C/C[C@H]1C(=O)C[C@@H](O)[C@@H]1/C=C/[C@@H](O)COc1cccc(C(F)(F)F)c1 [9-keto Fluprostenol isopropyl ester]
scaled lipid accumulation score [6]: ≤ 0

C=C1C[C@@H](O)[C@H](/C=C/[C@@H](O)C(C)(C)CCCC)[C@H]1C/C=C\CCCC(=O)O [9-deoxy-9-methylene-16,16-dimethyl Prostaglandin E2]
scaled lipid accumulation score [6]: ≤ 0

CCOC(=O)c1cnc2ccc(-c3cncc(NS(=O)(=O)c4ccccc4)c3)cn12 [listing 1 of 2 here]
scaled lipid accumulation score [1]: 0.915 (active)

CCOC(=O)c1cnc2ccc(-c3cncc(NS(=O)(=O)c4ccccc4)c3)cn12 [listing 2 of 2 here]
scaled lipid accumulation score [3]: 0.492

CCCCC[C@H](O)/C=C/[C@H]1C(=O)C[C@H](O)[C@@H]1C/C=C\CCCC(=O)NCCO [Prostaglandin D2 Ethanolamide]
scaled lipid accumulation score [6]: ≤ 0

CCC(C)C1OC2(CCC1C)CC1CC(CC=C(C)C(OC3CC(OC)C(OC4CC(OC)C(O)C(C)O4)C(C)O3)C(C)C=CC=C3COC4C(O)C(C)=CC(C(=O)O1)C34O)O2 (stereo not drawn) [Ivermectin]
scaled lipid accumulation score [3]: 0.007
scaled lipid accumulation score [1]: 0.198

CCC(=O)NC[C@H](Cc1ccc(OCCc2nc(-c3ccccc3)oc2C)cc1)N/C(C)=C\C(=O)c1ccc(C(F)(F)F)cc1
scaled lipid accumulation score [1]: ≤ -0.001

NC[C@H]1CC[C@H](C(=O)Oc2ccc(CCC(=O)O)cc2)CC1
scaled lipid accumulation score [1]: ≤ 0

COC(=O)N[C@@H](C)CNc1nccc(-c2cn(C(C)C)nc2-c2cc(Cl)cc(NS(C)(=O)=O)c2F)n1
scaled lipid accumulation score [3]: ≤ -0.009
scaled lipid accumulation score [1]: 0.655

CNCCC[C@]12CC[C@H](c3ccccc31)c1ccccc12.Cl [Maprotiline hydrochloride]
scaled lipid accumulation score: 0.944 (active)

CNCCCC12CCC(c3ccccc31)c1ccccc12.Cl [Maprotiline hydrochloride] [listing 1 of 2 here]
scaled lipid accumulation score [1]: 1.59 (active)

CNCCCC12CCC(c3ccccc31)c1ccccc12.Cl [Maprotiline HCl]
scaled lipid accumulation score [1]: 1.31 (active)

CNCCCC12CCC(c3ccccc31)c1ccccc12.Cl [Maprotiline hydrochloride] [listing 2 of 2 here]
scaled lipid accumulation score (library stock concentration: 6.4 mM): 1.05 (active)
scaled lipid accumulation score [1]: 0.918 (active) and 1.23 (active)

O=C(O)C1CCCNC1 (stereo not drawn)
scaled lipid accumulation score: ≤ 0
scaled lipid accumulation score [1]: 0.207

CCCCC[C@@](C)(O)/C=C/[C@@H]1[C@@H](C/C=C\CCCC(=O)O)[C@@H](O)C[C@H]1O [15(R)-15-methyl Prostaglandin F2.alpha.]
scaled lipid accumulation score [6]: ≤ 0
